Measured values published in PubChem BioAssay (NCATS).
Records with an inconclusive call do not appear. Unmarked numbers belong to inactive results. Active and inactive are the calls of the source. Calls follow the shape of the dose curve; as a rule, active = well fitted inhibition curve with a large enough effect; inconclusive = small, poorly fitted or top-dose-only effect; inactive = no such curve, though single readings can be large or run the other way. Where a SMILES comes first, the peptide text is derived from it. Bridges are numbered along the chain shown (N, C = ends). [ ]: non-standard residue; d: D form. NMeY = CN[CH](Cc1ccc(O)cc1)C(=O)O

system: Zika virus NS2B-NS3 protease (linked construct); experiment: Primary screen NINDS Rhodamine qHTS for Zika virus inhibitors (AID 1347160); conditions: purified NS2B-NS3 protease, Rhodamine110 substrate fluorescence; series mostly up to 57.1 µM; activity change, negative = inhibition: at the top concentration; also: nearly all actives have a fitted effect of over 55% in size
How it was run: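 Each compound, titrated, sat 15 min with 25 nM linked protease before 1.5 microM Rhodamine110 substrate went in. Fluorescence gain over the next 15 min, in pH 8.0 Tris with Tween 20, gave Hill-fitted curves.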
% is scaled to controls: 0 for no effect and ±100 for the full control effect.

SMILES | activity change, negative = inhibition | outcome
C=CC[C@]12C[C@@H](OC)C(=O)C(OC)=C1O[C@@H](c1cc(OC)c3c(c1)OCO3)[C@@H]2C | -7.3% [at 33.1 µM] | 
Fc1ccc2nc(CCC#Cc3ccccn3)cn2c1 | 17.1% | 
COc1ccc([C@@H]2OC[C@H]3[C@@H]2CO[C@@H]3c2ccc(OC3OC(CO)C(O)C(O)C3O)c(OC)c2)cc1OC (stereo not given in full) |  | inactive [at 33.1 µM]
O=C(CCCCN1CCOCC1)Nc1ccc(-c2cccnc2)cc1 | 24.2% | 
C=C1CCC2C(C(C)(C)O)CCC2(C)CC(O)C(=C)CCC1O (stereo not given) |  | inactive [at 33.1 µM]
C[C@H]1CC[C@@]2(OC1)O[C@H]1CC3C4CC[C@H]5C[C@@H](O)[C@H](O)C[C@]5(C)C4=CC(=O)[C@]3(C)[C@H]1[C@@H]2C (stereo not given in full) | -16.6% [at 33.1 µM] | 
CCCC(=O)C1CCN(c2ncnc3c2CN(C(=O)c2ccc(-c4ccccc4)cc2)CC3)CC1 | 6.78% | 
Cn1ncnc1COc1nn2c(-c3cc(F)ccc3F)nnc2cc1C(C)(C)C | 2.22% | 
O=C(O)/C=C/c1cc2c(cc1O[C@@H]1O[C@H](CO)[C@@H](O)[C@H](O)[C@H]1O)OCO2 |  | inactive [at 33.1 µM]
C=C[C@H]1CN2CC[C@H]1C[C@@H]2C(O)c1ccnc2ccc(OC)cc12 (stereo not given in full) | 42.3% [at 33.1 µM] | 
O=C(O)c1ccc(OC2OC(CO)C(O)C(O)C2O)cc1 (stereo not given) | 45.9% | 
CC(C)CN(C[C@@H](O)[C@H](Cc1ccccc1)NC(=O)O[C@@H]1CO[C@H]2OCC[C@H]21)S(=O)(=O)c1ccc(N)cc1 |  | inactive
C=C1[C@H](OC(C)=O)[C@H]2[C@@H](OC(C)=O)[C@](C)(OC(C)=O)C[C@]2(OC(C)=O)C(=O)[C@H](C)/C=C/C(C)(C)C(=O)[C@H](OC(=O)C(C)C)[C@H]1OC(C)=O | -1.31% [at 15.1 µM] | 
COC(C(=O)N1Cc2[nH]nc(NC(=O)c3ccc(N4CCN(C)CC4)cc3)c2C1)c1ccccc1 (stereo not given) | -10.9% | 
CCC(Nc1ncnc2nc[nH]c12)c1nc2cccc(F)c2c(=O)n1-c1ccccc1 (stereo not given) |  | inactive
C[C@@H]1O[C@@H](O[C@@H]2[C@@H](O)[C@H](O[C@H]3CC[C@@]4(C)C(CC[C@]5(C)C4CC=C4[C@@H]6CC(C)(C)CC[C@]6(C(=O)O[C@@H]6O[C@H](CO)[C@@H](O)[C@H](O)[C@H]6O)CC[C@]45C)C3(C)C)O[C@H](C(=O)O)[C@H]2O)[C@H](O)[C@H](O)[C@H]1O (stereo not given in full) | -3.46% [at 15.1 µM] | 
COC(=O)C1=CO[C@@H](O[C@@H]2O[C@H](CO)[C@@H](O)[C@H](O)[C@H]2O)[C@@H]2[C@@](C)(O)[C@@H](OC(=O)/C=C/c3ccc(O)cc3)C[C@]12O |  | inactive [at 33.1 µM]
CCC(C)C1NC(=O)C2CCCN2C(=O)C(NC(C)=O)C(C)OC(=O)C(Cc2ccc(OC)cc2)N(C)C(=O)C2CCCN2C(=O)C(C(C)C)NC1=O (stereo not given) (Ac-TPIVP[NMeY](Me); ester 1-C; configuration not given here) |  | inactive [at 15.1 µM]
O=C(CC1C(=O)Nc2ccccc21)OC[C@H]1O[C@@H](OCCc2ccc(O)cc2)[C@H](O)[C@@H](O)[C@@H]1O (stereo not given in full) | -18.9% [at 33.1 µM] | 
CC12CCC3c4ccc(OC5OC(C(=O)O)C(O)C(O)C5O)cc4CCC3C1CCC2O (stereo not given) | 17.7% | 

SMILES | activity change, negative = inhibition | outcome
C/C(=C\CCC1(C)C2CCC(C2)C1(C)O)C(=O)O (stereo not given) | -15.9% | 
C[C@@H]1CCC2C(C)(C)[C@H](O)CC[C@]2(C)[C@@]12Cc1c(O)cc3c(c1O2)CNC3=O (stereo not given in full) |  | inactive [at 33.1 µM]
C[C@@]12C[C@]3(O)O[C@H](O1)[C@]1(COC(=O)c4ccccc4)[C@H]3C[C@@]12O[C@@H]1O[C@H](CO)[C@@H](O)[C@H](O)[C@H]1O | 9.29% [at 33.1 µM] | 
C[C@@H]1CC[C@]2(C(=O)O[C@@H]3O[C@H](CO)[C@@H](O)[C@H](O)[C@H]3O)CC[C@]3(C)C(=CCC4[C@@]5(C)C[C@@H](O)[C@H](O)[C@](C)(C(=O)O)C5CC[C@]43C)[C@@H]2[C@]1(C)O (stereo not given in full) | 16.3% [at 15.1 µM] | 
CC(C)C(CO)Nc1nc(Nc2cc(N)cc(Cl)c2)c2ncn(C(C)C)c2n1 (stereo not given) |  | inactive
O=C(c1cccc(Cl)c1F)N1CCN(Cc2cccc(Nc3nccs3)n2)CC1 | 23.2% | 
CC1(C)C=CN2C(=O)C3=CCCN3C(=O)[C@@H]2C[C@@]12Nc1ccccc1C2=O | -15.4% [at 33.1 µM] | 
C[C@@H]1O[C@@H](OC[C@H]2O[C@@H](Oc3cc(O)cc4c3C(=O)C(O)(Cc3ccc(O)cc3)O4)[C@H](O)[C@@H](O)[C@@H]2O)[C@H](O)[C@H](O)[C@H]1O (stereo not given in full) | 21.1% [at 15.1 µM] | 
OC[C@H]1O[C@@H](OC(CCCCc2ccc(O)cc2)CCc2ccc(O)cc2)[C@H](O)[C@@H](O)[C@@H]1O (stereo not given in full) |  | inactive [at 33.1 µM]
CC1CCC2(C(=O)O)CCC3(C)C(=CCC4C5(C)CCC(OC(=O)/C=C/c6ccccc6)C(C)(C)C5CCC43C)C2C1C (stereo not given) |  | inactive [at 15.1 µM]
CC1(C)CC[C@]23CO[C@@]4(CCC5[C@@]6(C)CC[C@H](O[C@@H]7OC[C@H](O[C@@H]8O[C@H](CO)[C@@H](O)[C@H](O)[C@H]8O)[C@H](O)[C@H]7O[C@@H]7O[C@H](CO)[C@@H](O[C@@H]8O[C@H](CO)[C@@H](O)[C@H](O)[C@H]8O)[C@H](O)[C@H]7O)[C@@](C)(CO)C6CC[C@@]5(C)[C@]4(C)C[C@H]2OC2OCC(O)C(O)C2O)C3C1 (stereo not given in full) |  | inactive [at 10.7 µM]
COc1ccc(/C=C\C(=O)O)c(O[C@@H]2O[C@H](CO)[C@@H](O)[C@H](O)[C@H]2O)c1 | 11.4% [at 33.1 µM] | 
COc1c/c(=C2\C=c3ccccc3=N2)[nH]/c1=C\c1[nH]c(C)cc1C | 107% | 
CC(C)(C)NS(=O)(=O)c1cncc(-c2cc(F)c3nc(N)nn3c2)c1 | 23.3% | 
CC1CC(O)C2(OC1=O)OC1C(O)C3C4CCC5CC(OC6OC(CO)C(O)C(O)C6OC6OC(C)C(O)C(O)C6O)CCC5(C)C4CCC3(C)C1C2C (stereo not given) | 12.4% [at 15.1 µM] | 
COc1ccc(-c2ccc(-c3cn(C(=O)N4CCCCC4c4ccccc4)nn3)cc2)cc1 (stereo not given) | -1.56% | 
CC(C)=CCC[C@](C)(O[C@@H]1O[C@H](CO[C@@H]2O[C@H](CO)[C@@H](O)[C@H](O)[C@H]2O)[C@@H](O)[C@H](O)[C@H]1O)C1CC[C@]2(C)[C@@H]1[C@H](O)CC1[C@@]3(C)CC[C@H](O[C@@H]4O[C@H](CO)[C@@H](O)[C@H](O)[C@H]4O[C@@H]4O[C@H](CO)[C@@H](O)[C@H](O)[C@H]4O)C(C)(C)[C@@H]3CC[C@]12C (stereo not given in full) |  | inactive [at 15.1 µM]
CN1CCN(c2ccc(C(=O)Nc3n[nH]c4ccc(Cc5cc(F)cc(F)c5)cc34)c(NC3CCOCC3)c2)CC1 |  | inactive; activator
COc1c2c(c(C)c3c1C(=O)OC3)OC1(C)CC(O)C(C(C)(C)O)C(C)(CCC(=O)O)C1C2 (stereo not given) | 6.98% [at 33.1 µM] | 
C=C(C)C(=O)OC1C(OC(C)=O)/C(C=O)=C\CC/C(CO)=C/C2OC(=O)C(=C)C21 (stereo not given) | 32.2% [at 33.1 µM] | 
